Reference: PubChem BioAssay (Tox21)
Records with an inconclusive call do not appear. Entries that show only a call come without a potency. Active and inactive are the calls of the source. Unless noted, calls follow the shape of the full dose curve.

Molecular target: Thyrotropin receptor (Homo sapiens) (UniProt P16473)
Test: qHTS assay to identify small molecule antagonists of the thyroid stimulating hormone receptor (TSHR) signaling pathway (AID 1259385); also: nearly all actives have a fitted effect of over 20% in size
Settings: TSHR-HEK293 cAMP HTRF, TSH-stimulated antagonist mode; series mostly up to 92.4 µM
Outline: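 TSHR-HEK293 cells (800/well) plated 18 h, then compounds with Ro20-1724 and TSH at 1.5 ng/mL final, 30 min at room temperature. cAMP quantified by HTRF (cAMP-d2/anti-cAMP-cryptate, 1 h); 15 concentrations in triplicate.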

Thyrotropin receptor (Homo sapiens), sequence (P16473 whole entry, looked up): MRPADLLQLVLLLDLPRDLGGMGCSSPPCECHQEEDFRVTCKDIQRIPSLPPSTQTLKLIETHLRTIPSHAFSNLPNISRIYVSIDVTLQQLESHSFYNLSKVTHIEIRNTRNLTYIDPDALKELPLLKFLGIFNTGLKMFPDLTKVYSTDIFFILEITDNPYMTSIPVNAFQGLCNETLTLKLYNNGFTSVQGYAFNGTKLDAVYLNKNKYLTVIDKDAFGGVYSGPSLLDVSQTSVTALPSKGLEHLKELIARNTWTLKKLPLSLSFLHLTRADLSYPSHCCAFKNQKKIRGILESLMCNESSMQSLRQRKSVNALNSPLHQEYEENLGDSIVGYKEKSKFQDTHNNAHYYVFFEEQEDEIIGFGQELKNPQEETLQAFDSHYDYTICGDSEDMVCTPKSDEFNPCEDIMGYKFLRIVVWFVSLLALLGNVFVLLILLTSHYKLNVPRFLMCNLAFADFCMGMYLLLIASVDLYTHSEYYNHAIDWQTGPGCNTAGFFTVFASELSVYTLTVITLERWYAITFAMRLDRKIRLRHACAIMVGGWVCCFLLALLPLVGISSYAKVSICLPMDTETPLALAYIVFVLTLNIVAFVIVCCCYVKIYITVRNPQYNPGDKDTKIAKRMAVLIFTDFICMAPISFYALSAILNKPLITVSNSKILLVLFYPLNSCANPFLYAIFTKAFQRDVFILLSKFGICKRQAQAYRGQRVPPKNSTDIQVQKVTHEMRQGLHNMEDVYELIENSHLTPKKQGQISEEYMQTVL

Structure (SMILES)	Potency
NCCNC(=O)c1ccc(Cl)cn1	inactive
CC1CCN(CCCC(=O)c2ccc(F)cc2)CC1	inactive
OCCN1C[C@H](O)[C@@H](O)[C@H](O)[C@H]1CO	inactive
CCCCCCC(CCCCCCCCCCC(=O)OCC(COC(C)=O)OC(C)=O)OC(C)=O (stereo unspecified)	inactive
NC(=O)CCCCC1CCSS1 (stereo unspecified)	inactive
COc1cc(O)cc(O)c1	inactive
C#CC(O)C(CC)CCCC (stereo unspecified)	inactive
O=C1OC(=O)c2cc([N+](=O)[O-])ccc21	inactive
COCCOC(=O)CC#N	inactive
c1ccc(CCCc2ccccn2)cc1	inactive
CNc1ncnc2nc[nH]c12	inactive
N#CCN(CC#N)CCN(CC#N)CC#N	inactive
Nc1nc2c(ncn2CCC(CO)CO)c(=O)[nH]1	inactive
CCCCCCCCCCCCI	inactive
CCC(C)OC(=O)N1CCCCC1CCO (stereo unspecified)	inactive
CC(C)(C)C(=O)/C=C/c1ccc(Cl)cc1	inactive
CC(C)(C)N(CCO)CCO	inactive
C=CC(=O)OCCCCCC	inactive
NS(=O)(=O)c1cc2c(cc1C(F)(F)F)NC(Cc1ccccc1)NS2(=O)=O (stereo unspecified)	inactive

Structure (SMILES)	Potency
CC1=CC(=O)CCC1	inactive
CCCc1ccc(N)cc1	inactive
COc1cccc(Br)c1	inactive
CC(C)(O)Cc1ccccc1	inactive
CCN(CC)C(=O)c1ccc(O)c(OC)c1	inactive
CCO[Si](C)(OCC)OCC	inactive
COC(=O)CCCCCCCCC(=O)OC	inactive
CCC(=O)Nc1cccc(N)c1	inactive
Nc1cc(C(Cl)=C(Cl)Cl)c(S(N)(=O)=O)cc1S(N)(=O)=O	inactive
CCCCCCCCCCCCCCCCCC(=O)OCCCCCCCCCCCCCC(C)C	inactive
NC(=O)c1ncn([C@@H]2O[C@H](CO)[C@@H](O)[C@H]2O)c1N	inactive
CCCCCCCCCCC1CO1 (stereo unspecified)	inactive
NS(=O)(=O)c1cc2c(cc1Cl)NC(CSCc1ccccc1)=NS2(=O)=O	inactive
CCc1cc(S(=O)(=O)O)c2cc(C(C)C)cccc1-2	inactive
OCC(O)[C@@H](O)[C@H](O)[C@H](O)CO[C@H]1O[C@H](CO)[C@@H](O)[C@H](O)[C@H]1O (stereo partly specified)	inactive
C=CCOCC(O)CS(=O)(=O)O (stereo unspecified)	inactive
CCCCCCCCCCCCCCC	inactive
C=CCOc1nc(OCC=C)nc(OCC=C)n1	inactive

System: not listed separately
Test: qHTS assay to identify small molecule agonists of the estrogen receptor alpha (ER-alpha) signaling pathway in the presence of an antagonist - cell viability counter screen (AID 1259386; active = well fitted cell-killing curve with a large enough effect in the repeat runs;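 also: cells exposed to compounds for 22 h at 37 °C before the viability read; nearly all actives have a fitted effect of over 30% in size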)
Settings: VM7Luc4E2 viability, CellTiter-Fluor fluorescence, 22 h; series mostly up to 92.4 µM
Outline: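 ICI-182,780 at 10.0nM final accompanies the compound titration (15 concentrations, 22hr, 37C) on VM7Luc4E2 cells. The CellTiter-Fluor fluorescence readout runs in the same wells as the luciferase assay.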

Structure (SMILES)	outcome
NCCNC(=O)c1ccc(Cl)cn1	inactive
CC1CCN(CCCC(=O)c2ccc(F)cc2)CC1	inactive
OCCN1C[C@H](O)[C@@H](O)[C@H](O)[C@H]1CO	inactive
CCCCCCC(CCCCCCCCCCC(=O)OCC(COC(C)=O)OC(C)=O)OC(C)=O (stereo unspecified)	inactive
NC(=O)CCCCC1CCSS1 (stereo unspecified)	inactive
COc1cc(O)cc(O)c1	inactive
C#CC(O)C(CC)CCCC (stereo unspecified)	inactive
O=C1OC(=O)c2cc([N+](=O)[O-])ccc21	inactive
COCCOC(=O)CC#N	inactive
c1ccc(CCCc2ccccn2)cc1	inactive
CNc1ncnc2nc[nH]c12	inactive
N#CCN(CC#N)CCN(CC#N)CC#N	inactive
Nc1nc2c(ncn2CCC(CO)CO)c(=O)[nH]1	inactive
CCCCCCCCCCCCI	inactive
CCC(C)OC(=O)N1CCCCC1CCO (stereo unspecified)	inactive
CC(C)(C)C(=O)/C=C/c1ccc(Cl)cc1	inactive
CC(C)(C)N(CCO)CCO	inactive
C=CC(=O)OCCCCCC	inactive
NS(=O)(=O)c1cc2c(cc1C(F)(F)F)NC(Cc1ccccc1)NS2(=O)=O (stereo unspecified)	inactive

Structure (SMILES)	outcome
CC1=CC(=O)CCC1	inactive
CCCc1ccc(N)cc1	inactive
COc1cccc(Br)c1	inactive
CC(C)(O)Cc1ccccc1	inactive
CCN(CC)C(=O)c1ccc(O)c(OC)c1	inactive
CCO[Si](C)(OCC)OCC	inactive
COC(=O)CCCCCCCCC(=O)OC	inactive
CCC(=O)Nc1cccc(N)c1	inactive
Nc1cc(C(Cl)=C(Cl)Cl)c(S(N)(=O)=O)cc1S(N)(=O)=O	inactive
CCCCCCCCCCCCCCCCCC(=O)OCCCCCCCCCCCCCC(C)C	inactive
NC(=O)c1ncn([C@@H]2O[C@H](CO)[C@@H](O)[C@H]2O)c1N	inactive
CCCCCCCCCCC1CO1 (stereo unspecified)	inactive
NS(=O)(=O)c1cc2c(cc1Cl)NC(CSCc1ccccc1)=NS2(=O)=O	inactive
CCc1cc(S(=O)(=O)O)c2cc(C(C)C)cccc1-2	inactive
OCC(O)[C@@H](O)[C@H](O)[C@H](O)CO[C@H]1O[C@H](CO)[C@@H](O)[C@H](O)[C@H]1O (stereo partly specified)	inactive
C=CCOCC(O)CS(=O)(=O)O (stereo unspecified)	inactive
CCCCCCCCCCCCCCC	inactive
C=CCOc1nc(OCC=C)nc(OCC=C)n1	inactive

Molecular target: Progesterone receptor (Homo sapiens) (UniProt P06401)
Sequence (P06401 whole entry, looked up): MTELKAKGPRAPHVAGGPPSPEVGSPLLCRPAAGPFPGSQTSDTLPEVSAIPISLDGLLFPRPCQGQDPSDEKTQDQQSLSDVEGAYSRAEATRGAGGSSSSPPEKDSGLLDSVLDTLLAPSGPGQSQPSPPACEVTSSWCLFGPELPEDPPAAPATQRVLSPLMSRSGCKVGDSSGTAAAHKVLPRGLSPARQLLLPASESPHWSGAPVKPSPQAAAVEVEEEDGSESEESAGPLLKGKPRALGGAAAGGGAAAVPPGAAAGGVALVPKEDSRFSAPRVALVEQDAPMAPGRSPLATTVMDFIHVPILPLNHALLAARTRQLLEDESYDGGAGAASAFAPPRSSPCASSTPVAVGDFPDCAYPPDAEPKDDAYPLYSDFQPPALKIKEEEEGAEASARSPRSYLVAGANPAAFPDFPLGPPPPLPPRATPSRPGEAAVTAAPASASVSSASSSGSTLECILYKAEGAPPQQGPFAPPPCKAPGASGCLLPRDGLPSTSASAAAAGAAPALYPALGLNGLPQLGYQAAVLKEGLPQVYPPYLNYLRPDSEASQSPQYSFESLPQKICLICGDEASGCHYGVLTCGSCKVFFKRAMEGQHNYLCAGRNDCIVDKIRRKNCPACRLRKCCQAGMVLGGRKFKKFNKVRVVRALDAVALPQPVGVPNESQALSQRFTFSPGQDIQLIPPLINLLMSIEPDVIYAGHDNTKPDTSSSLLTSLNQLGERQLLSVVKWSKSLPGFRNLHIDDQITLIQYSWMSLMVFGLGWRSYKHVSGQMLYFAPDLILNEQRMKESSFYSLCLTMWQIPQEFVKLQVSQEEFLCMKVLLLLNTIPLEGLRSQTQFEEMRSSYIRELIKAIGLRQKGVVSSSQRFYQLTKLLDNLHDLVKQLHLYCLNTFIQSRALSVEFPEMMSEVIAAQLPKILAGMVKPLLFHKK
Test: qHTS assay to identify small molecule agonists of the progesterone receptor (PR) signaling pathway (AID 1346784); also: nearly all actives have a fitted effect of over 30% in size
Settings: PR-UAS-bla HEK293T, beta-lactamase FRET ratio, 16 h; series mostly up to 92.4 µM
Outline: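 PR-UAS-bla HEK 293T cells (beta-lactamase reporter under UAS) in 2% charcoal-stripped FBS, dosed with 23 nL compound after 6 hr, incubated 16hr at 37C. LiveBLAzer B/G FRET substrate added, fluorescence read after 2 hours.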

Structure (SMILES)	Potency
NCCNC(=O)c1ccc(Cl)cn1	inactive
CC1CCN(CCCC(=O)c2ccc(F)cc2)CC1	inactive
OCCN1C[C@H](O)[C@@H](O)[C@H](O)[C@H]1CO	inactive
CCCCCCC(CCCCCCCCCCC(=O)OCC(COC(C)=O)OC(C)=O)OC(C)=O (stereo unspecified)	inactive
NC(=O)CCCCC1CCSS1 (stereo unspecified)	inactive
COc1cc(O)cc(O)c1	inactive
C#CC(O)C(CC)CCCC (stereo unspecified)	inactive
O=C1OC(=O)c2cc([N+](=O)[O-])ccc21	inactive
COCCOC(=O)CC#N	inactive
c1ccc(CCCc2ccccn2)cc1	inactive
CNc1ncnc2nc[nH]c12	inactive
N#CCN(CC#N)CCN(CC#N)CC#N	inactive
Nc1nc2c(ncn2CCC(CO)CO)c(=O)[nH]1	inactive
CCCCCCCCCCCCI	inactive
CCC(C)OC(=O)N1CCCCC1CCO (stereo unspecified)	inactive
CC(C)(C)C(=O)/C=C/c1ccc(Cl)cc1	inactive
CC(C)(C)N(CCO)CCO	inactive
C=CC(=O)OCCCCCC	inactive
NS(=O)(=O)c1cc2c(cc1C(F)(F)F)NC(Cc1ccccc1)NS2(=O)=O (stereo unspecified)	inactive

Structure (SMILES)	Potency
CC1=CC(=O)CCC1	inactive
CCCc1ccc(N)cc1	inactive
COc1cccc(Br)c1	inactive
CC(C)(O)Cc1ccccc1	inactive
CCN(CC)C(=O)c1ccc(O)c(OC)c1	inactive
CCO[Si](C)(OCC)OCC	inactive
COC(=O)CCCCCCCCC(=O)OC	inactive
CCC(=O)Nc1cccc(N)c1	inactive
Nc1cc(C(Cl)=C(Cl)Cl)c(S(N)(=O)=O)cc1S(N)(=O)=O	inactive
CCCCCCCCCCCCCCCCCC(=O)OCCCCCCCCCCCCCC(C)C	inactive
NC(=O)c1ncn([C@@H]2O[C@H](CO)[C@@H](O)[C@H]2O)c1N	inactive
CCCCCCCCCCC1CO1 (stereo unspecified)	inactive
NS(=O)(=O)c1cc2c(cc1Cl)NC(CSCc1ccccc1)=NS2(=O)=O	inactive
CCc1cc(S(=O)(=O)O)c2cc(C(C)C)cccc1-2	inactive
OCC(O)[C@@H](O)[C@H](O)[C@H](O)CO[C@H]1O[C@H](CO)[C@@H](O)[C@H](O)[C@H]1O (stereo partly specified)	inactive
C=CCOCC(O)CS(=O)(=O)O (stereo unspecified)	inactive
CCCCCCCCCCCCCCC	inactive
C=CCOc1nc(OCC=C)nc(OCC=C)n1	inactive
